The values below come from ChEMBL document CHEMBL4513216, “Probing the Open Global Health Chemical Diversity Library for Multistage-Active Starting Points for Next-Generation Antimalarials” (ACS Infect Dis, 2020).

Structures are written as SMILES. About 8,600 (12%) of roughly 69,000 compounds showed an effect of 50% or more. The sample holds strong results, similar compounds and a random draw of the others, so the mix is not that of the screen.

This assay has as its system Plasmodium berghei. Briefly: Screen against P. berghei liver stage (PbLuc), transformed with Luciferase, at 10uM. In kind it is functional, HepG2. The conditions noted are these: tested at 10 uM.
Take `Cc1ccc(C(=O)N2[C@@H]3CC[C@H]2CC(=O)N(C)C3)c(=O)[nH]1`: the INHIBITION is listed as -1.85%.

Regarding `Cc1cccc(CN2CC[C@H]3OCC[C@@]3(C(=O)N3CCOCC3)C2)n1`, the INHIBITION is 12.6%.

Take `CCOC[C@@]12CCC[C@@H]1CN(C(=O)COc1ccccc1OC)C2`: the INHIBITION was 10.4%.

Consider `CN(C)C(=O)CS(=O)(=O)Cc1cc(Cl)c2c(c1)OCCCO2`, for which the INHIBITION was 21.8%.

For the compound `O=C(c1cc2ccccc2[nH]1)N1CCCCC1Cn1cccn1` (stereo not given), the INHIBITION stood at 48.1%.

`O=C1COc2ccc(C(=O)N3CCCC(n4ccnc4)C3)cc2N1` (stereo not given): the INHIBITION amounted to -12.2%.

As for `N#Cc1cccc(Cl)c1NC1CCN(CC(N)=O)CC1`, the INHIBITION was 13.2%.

Consider `CC(=O)N1N=C(c2ccccc2)OC1C(=O)NCCc1ccc(Cl)cc1` (stereo not given), for which the INHIBITION was -53.7%.

Turning to `CC(C)C(C)n1nccc1NC(=O)Cn1cnc2ccccc21` (stereo not given), the INHIBITION is -8.99%.

On to `Cc1ccnn1CCC(=O)N1CCN(C2CCc3ccccc3C2)CC1` (stereo not given), for which the INHIBITION came out at -5.08%.

Consider `CNC(=O)c1c(C)cccc1NCc1noc(C2CC2)n1`, for which the INHIBITION is given as 74%.

Turning to `CO[C@H]1CO[C@@]2(CCCN(S(=O)(=O)c3ccccc3)C2)C1`, the INHIBITION is 42.7%.

As to `O=C(O)CN1CCC(F)(F)C2(CCN(c3ccccc3)C2)C1` (stereo not given), the INHIBITION is on record as 53.9%.

With `Cc1[nH]/c(=N\C(=O)c2csc(NC3CC3)n2)sc1C`, the INHIBITION is on record as 77.9%.

With `c1cnc(N2CCC3(CC2)CC(NCC2CC2)c2ccccc23)nc1` (stereo not given), the INHIBITION was 88.1%.

Turning to `Cn1cccc1C(=O)N1CCC2(CC1)CCN2S(C)(=O)=O`, the INHIBITION stood at 20.1%.

Consider `Cc1ccc2c(c1)CCC21CCN(C(=O)CO)CC1`, for which the INHIBITION was determined as 10.1%.

As to `CCCN1CCC(c2nc3ccc(-c4cccc(F)c4)cn3n2)CC1`, the INHIBITION is listed as 47.5%.

As to `O=C(NCc1ccccc1F)C1=NOC2(CCNC2)C1` (stereo not given), the INHIBITION stood at 7.65%.

Turning to `CC(=O)c1cccc(OCCCC(=O)N(C)CCC(F)(F)F)c1`, the INHIBITION is reported as 57.3%.

As to `CC(C)CN1CCn2nc(CNc3ncnc4[nH]ccc34)cc2C1`, the INHIBITION is -2.39%.

On to `Cc1ccc(-c2noc(CCC(=O)NC(C)Cn3cccn3)n2)cc1` (stereo not given), for which the INHIBITION is 22.6%.

As for `Cc1nn(CCC(=O)N(C)Cc2c(Cl)cnn2C)cc1Br`, the INHIBITION is 18.3%.

With `COc1ccc(C(=O)N(C)Cc2nnc3ccccn23)cc1`, the INHIBITION is on record as -35.7%.

Consider `Cc1nc(NCc2noc(C3CCCO3)n2)c2ccsc2n1` (stereo not given), for which the INHIBITION turned out to be 73.2%.

As for `COCc1nc(-c2ccc(S(=O)(=O)N3CCCC3)cc2)cs1`, the INHIBITION came to 61%.

In the case of `O=C(Nc1ccnc(OC2CCOC2)c1)c1ccc(F)cc1Cl` (stereo not given), the INHIBITION is 17.6%.

Regarding `CN(C)c1ccc(CNC(=O)Nc2ccc(S(=O)(=O)C(F)F)cc2)cc1`, the INHIBITION came to -3.99%.

For `Cc1csc(C(C)(C)NCC(=O)N(C)Cc2ccc(C)o2)n1`, the INHIBITION was 11.3%.

Take `CCNc1cc2c(nn1)CCN(C(=O)c1cccc(CSC)c1)C2`: the INHIBITION was determined as 37.3%.

Regarding `Cc1ccccc1N1CCN(C2CCCN(C(=O)CCC(C)C)C2)CC1` (stereo not given), the INHIBITION came to 46.6%.

In the case of `Cc1cc(C(F)(F)F)c2c(C3CCCN(C(=O)C4CC4)C3)noc2n1` (stereo not given), the INHIBITION was found to be 26.8%.

As for `O=C(c1ccc(-n2cnnn2)cc1)N1CCCC(n2ccnc2)C1` (stereo not given), the INHIBITION is listed as 26.4%.

Take `O=C(CN1CCN(c2ccc3nncn3n2)CC1)NC1CCCC1`: the INHIBITION is given as -0.219%.

Take `COCC(=O)N1CC[C@H]2O[C@@H](C)C[C@H]2C1`: the INHIBITION was -1.55%.

Take `CNC(=O)c1cc2c(nc1NCC1CC1)CCN(CC1CC1)CC2`: the INHIBITION came to 8.67%.

In the case of `COCCN1CCc2c(cnc(-c3ccccc3)c2C(=O)O)C1`, the INHIBITION amounted to 36.4%.

Regarding `CC(C)c1ccc(/C=C/CC(=O)NC2CCS(=O)(=O)CC2)cc1`, the INHIBITION amounted to 71.2%.

Take `CCC(=O)NCC(=O)Nc1c(C)cnn1Cc1cc(F)ccc1F`: the INHIBITION is reported as 44.2%.

`COc1cc(CNc2nc3c(c(=O)[nH]2)CCNC3)cc(OC)c1OC`: the INHIBITION came to 57.8%.

As for `CC(C)(C)c1nc(CNc2ccccc2SCCC(N)=O)cs1`, the INHIBITION worked out at 77.4%.

With `CNC(=O)c1c(C)cccc1NCc1nnc(C2CC2)o1`, the INHIBITION amounted to 24.3%.

Turning to `CCCC(=O)N1CCC([C@@H]2C[C@H](C(F)(F)F)n3nc(C)cc3N2)CC1`, the INHIBITION is given as -29.8%.

`COCc1nnc(C(=O)N2CC(N3CCCCC3)C2)o1`: the INHIBITION is recorded as 10.6%.

`Cc1cccc(C(=O)N2C[C@@H]3CCN(C(C)C)C[C@@H]3C2)c1`: the INHIBITION was -38.1%.

As to `Cc1ccc(=O)n(CC(=O)N(C)Cc2csc(-c3cccs3)n2)n1`, the INHIBITION was 5.23%.

Consider `Cc1ccc2c(n1)N(C)CCN(Cc1ccco1)C2`, for which the INHIBITION is reported as 3.88%.

As to `CSCC(=O)N1C[C@@H](C)[C@](O)(C(C)C)C1`, the INHIBITION is listed as 5.23%.

As to `CCCc1cc(NCc2cc(C)on2)n2nccc2n1`, the INHIBITION stood at 23.8%.

For the compound `CN1CCN(Cc2cn3c(n2)CN(C(=O)c2ccccn2)CC3)CC1`, the INHIBITION was 25.1%.

As to `CCOc1ccccc1CCC(=O)Nc1c(C)nn(C)c1C`, the INHIBITION amounted to 22.6%.

`COc1ccc(C)cc1NC(=O)c1c(C)cn(C)c1CC(=O)O`: the INHIBITION is recorded as -0.473%.

In the case of `O=C(Cn1cnc2ccsc2c1=O)c1ccc2c(c1)OCCO2`, the INHIBITION was -73.1%.

In the case of `Cc1cc(NC(=O)NCCCSc2nncn2C)no1`, the INHIBITION stood at 15%.

`Cn1ccc(C2CCCCN2C(=O)c2cccc(Cn3cccn3)c2)n1` (stereo not given): the INHIBITION is 15%.
